Experimental data published in PubChem BioAssay (NCI).
The panel holds about 83,000 compounds, 20% with a hit somewhere; the sample as a whole holds those more often.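 For each line, cells grew in 96-well plates with the test compound present at a single concentration for 48 hours.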 A number with no mark means an inactive call.

The compounds below were run on NCI-H23 lung (assay: NCI-60 one-dose screen, 48 h (100 = growth as untreated, 0 = no growth, -100 = all killed)). Settings: 10 µM unless noted.
Description: Growth inhibition of the NCI-H23 human Non-Small Cell Lung tumor cell line is measured as a screen for anti-cancer activity. Cells are grown in 96 well plates and exposed to the test compound for 48 hours. Compounds are tested at a single concentration, which is 10^-5 M for most compounds. The reported endpoint is percent growth (GI% or GIPRCNT), where numbers from 0 - 100% represent growth inhibition, and numbers from -100% - 0 represent cell death. For example, a value of 40 represents 60% growth inhibition. A value of 0 means no net growth occurred over the course of the experiment. A value of -40 indicates 40% of cells at the beginning of the experiment died by the end of the experiment. A value of -100 means all cells are dead at the end of the experiment.
NCI-60 Human Tumor Cell Lines Screen was performed using the standard one-dose NCI protocol, which is described in more detail at https://dtp.cancer.gov/discovery_development/nci-60/default.htm.
Compounds with GIPRCNT values below 10 were considered active. Activity score was based on GIPRCNT using the following formula: […]
Score is 0 for GIPRCNT values of 100 or above, 50 for GIPRCNT values of 0, and 100 for GIPRCNT values of -100.

| SMILES | growth |
| --- | --- |
| C=COC(=O)CCOCC(CC)CCCC (stereo not given) | 105% |
| COc1cccc(N=CNc2cccc(OC)c2)c1 | 98.3% |
| CS(=O)(=O)c1ccc(/C=C\C(=O)O)cc1 | 106% |
| Cc1ccc(NC(=O)c2ccccc2Cl)cc1 | 102% |
| CC(=O)C1C(=O)C(=O)N(c2cccc([N+](=O)[O-])c2)C1=O (stereo not given) | 99% |
| S=C=Nc1ccc2ccccc2c1 | 96.9% |
| COc1ccc(C)cc1NC(=O)SC(C)C | 102% [100 µM] |
| COc1ccc(C2CCCCC2=O)cc1 (stereo not given) | 108% |
| O=C(NCCc1ccccc1)/C(=C\c1ccc(Cl)cc1Cl)NC(=O)c1ccccc1 | 91.2% |
| CCc1ccccc1C(=O)N(CC)CC | 103% |
| CC(C)N1CC(=O)N2CSCC2C1=O (stereo not given) | 111% |
| O=c1[nH]c(=O)c2cc(Cl)cc(Cl)c2[nH]1 | 101% |
| CCCCCC(=O)OCCC1CCCCC1 | 96.2% |
| Nc1cc(F)ccc1[N+](=O)[O-] | 103% |
| CCCCCCCCCCC(=O)CCCCCCCCCC | 102% |
| CCOc1ccncc1[N+](=O)[O-] | 106% |
| C=CCN1CCCC1=O | 106% |
| S=c1nc2[nH]c3ccccc3c2n[nH]1 | 96.3% |
| CCC(C)c1c(N)n(S(=O)(=O)c2ccc(C)cc2)oc1=O (stereo not given) | 108% |
| COC(=O)C1=C(C)C(=O)CC1 | 120% |

| SMILES | growth |
| --- | --- |
| CC1CN(CCO)CC(C)O1 (stereo not given) | 106% |
| COc1ccc(C2CC(c3ccccc3)=Nc3ccccc3S2)cc1 (stereo not given) | 98% |
| C/C(=N\Nc1ccc([N+](=O)[O-])cc1[N+](=O)[O-])c1ccc(Br)cc1 | 103% |
| CC(C)(N)CO[C@H]1C[C@H]2CC[C@@]1(C)C2(C)C | 94.7% |
| Oc1cccnc1CN1CCCC1 | 100% |
| COc1cc(-c2ccc(NC(=O)CC(C)=O)c(OC)c2)ccc1NC(=O)CC(C)=O | 96% |
| NNc1ncccn1 | 98.4% |
| O=C1C=Cc2ccccc2/C1=C/c1[nH]c(=O)[nH]c1O | 51.7% |
| ClCC(Cl)[C@@H]1CC2C=CC1C2 (stereo not given in full) | 102% |
| C=CCC(OC(C)=O)c1ccc(OC)c(OC)c1 (stereo not given) | 109% |
| O=C(NCc1ccccc1)/C(=C/c1ccccc1)NC(=O)c1ccccc1 | 104% |
| COc1cccc2c1Cc1ccccc1-2 | 94.9% |
| NS(=O)(=O)c1cc(=O)[nH]c(=O)[nH]1 | 114% |
| CCCCOC(=O)c1ccc(NC(=O)CCl)cc1 | 10.4% |
| C=CC1=NC(C)(C)CC(C)O1 (stereo not given) | 114% |
| NC(=S)N/N=C/c1ccc(OC(=O)COc2ccccc2)cn1 | 28.2% |
| C=C1C(=O)C2CCC1C2 (stereo not given) | 107% |
| CC(=O)N(C)N=Nc1ccc(C)cc1 | 95% |
| CN(C)CCOC(=O)Nc1ccc(Cc2ccc(NC(=O)OCCN(C)C)cc2)cc1 | 94.1% [100 µM] |
| Cc1ccc(N2C(=O)c3cccc4c(N)c(S(=O)(=O)O)cc(c34)C2=O)cc1 | 95.7% |
